Test results published in PubChem BioAssay (NCI).
The panel holds about 83,000 compounds, 20% with a hit somewhere; the sample as a whole holds those more often.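 Values shown are percent growth following 48 h exposure of cells in 96-well plates to a single concentration of compound; below 10 was considered active.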 Unmarked numbers belong to inactive results. Activity calls are given as the source filed them.

Tests used:
Assay in all cases: NCI-60 one-dose screen, 48 h (100 = growth as untreated, 0 = no growth, -100 = all killed)
Settings in all cases: 10 µM unless noted
[1] = system: DU-145 prostate
[2] = system: K-562 leukemia
[3] = system: MALME-3M melanoma
[4] = system: MDA-MB-231 breast
[5] = system: RXF 393 renal
[6] = system: SF-268 CNS
[7] = system: SF-295 CNS
[8] = system: SF-539 CNS
[9] = system: UACC-257 melanoma
[10] = system: M14 melanoma
[11] = system: HCT-15 colon
[12] = system: HT29 colon
[13] = system: SNB-75 CNS
[14] = system: SNB-19 CNS
[15] = system: U251 CNS
[16] = system: PC-3 prostate
[17] = system: SK-MEL-5 melanoma
[18] = system: UACC-62 melanoma
[19] = system: LOX IMVI melanoma
[20] = system: SK-MEL-28 melanoma

SMILES: CCCCN1C(=O)/C(=c2\sc3n(c2=O)C2C(NN=3)N(CC)C(=O)N2CC)c2cc(C)ccc21 (stereo not given)
- growth [1]: 98.7%
- growth [2]: 79.8%
- growth [3]: 89.3%
- growth [4]: 79.5%
- growth [5]: 61.2%
- growth [6]: 87%
- growth [7]: 99.6%
- growth [8]: 67%
- growth [9]: 98.7%
- growth [10]: 107%
- growth [11]: 86.2%
- growth [12]: 102%
- growth [13]: 87.9%
- growth [14]: 93.3%
- growth [15]: 98.3%
- growth [16]: 95.8%
- growth [17]: 92.8%
- growth [18]: 71.6%
- growth [19]: 78.8%
- growth [20]: 102%

SMILES: O=S(=O)(NCCCNc1nccc(-c2[nH]c(-c3ccccc3)nc2-c2ccc(F)c(O)c2)n1)c1cccc2ccccc12
- growth [1]: 61.5%
- growth [2]: 23.3%
- growth [3]: 32.8%
- growth [4]: 77.2%
- growth [5]: 75.4%
- growth [6]: 75.3%
- growth [7]: 45.7%
- growth [8]: 93.7%
- growth [9]: 44.1%
- growth [10]: 29.4%
- growth [11]: 39.4%
- growth [12]: 101%
- growth [13]: 75.4%
- growth [14]: 76.5%
- growth [15]: 50.5%
- growth [16]: 52.8%
- growth [17]: 34.1%
- growth [18]: 26.3%
- growth [19]: 31.9%
- growth [20]: 54.3%

SMILES: O=C(CCCCCCN1CC(=O)N2[C@@H](c3ccccc3Br)c3[nH]c4ccccc4c3C[C@H]2C1=O)NO
- growth [1]: 62.7%
- growth [2]: 22.6%
- growth [3]: 14.4%
- growth [4]: 50%
- growth [5]: 43.1%
- growth [6]: 79.6%
- growth [7]: 55.3%
- growth [8]: 51%
- growth [9]: 39.9%
- growth [10]: 42.1%
- growth [11]: 90.2%
- growth [12]: 37.2%
- growth [13]: 21.8%
- growth [14]: 55.4%
- growth [15]: 44.7%
- growth [16]: 56%
- growth [17]: 30%
- growth [18]: 21.6%
- growth [19]: -60.4% (active)
- growth [20]: 31.6%

SMILES: O=C1Nc2ccc(F)cc2/C1=C\C(=O)c1ccc(NS(=O)(=O)c2ccccc2)cc1
- growth [1]: 92.1%
- growth [2]: 49.1%
- growth [3]: 79.7%
- growth [4]: 90.4%
- growth [5]: 72.3%
- growth [6]: 97.9%
- growth [7]: 96.4%
- growth [8]: 97.5%
- growth [9]: 95.9%
- growth [10]: 90.7%
- growth [11]: 59.7%
- growth [12]: 81%
- growth [13]: 76.1%
- growth [14]: 95.6%
- growth [15]: 94.1%
- growth [16]: 92%
- growth [17]: 97.3%
- growth [18]: 77.7%
- growth [19]: 21.4%
- growth [20]: 105%

SMILES: Cc1[nH]c(C(=O)Nc2ccccc2OCc2cccc(C(=O)NC3CCCNC3)c2)c(Cl)c1Cl (stereo not given)
- growth [1]: -89% (active)
- growth [2]: -38.9% (active)
- growth [3]: -68.4% (active)
- growth [4]: -68% (active)
- growth [5]: -69.4% (active)
- growth [6]: 25.1%
- growth [7]: -87.9% (active)
- growth [8]: -84.6% (active)
- growth [9]: 94.6%
- growth [10]: -87% (active)
- growth [11]: -84.2% (active)
- growth [12]: -58.9% (active)
- growth [13]: 84.1%
- growth [14]: -80.4% (active)
- growth [15]: -57.6% (active)
- growth [16]: -82.2% (active)
- growth [17]: -22.9% (active)
- growth [18]: -84.4% (active)
- growth [19]: -89.8% (active)
- growth [20]: -84.9% (active)

SMILES: Nc1cc(C(=O)N/N=C\c2ccc(OC(F)F)c(OC3CCCC3)c2)nn1CC(O)c1ccccc1 (stereo not given)
- growth [1]: 105%
- growth [2]: 88.4%
- growth [3]: 112%
- growth [4]: 97.5%
- growth [5]: 96.3%
- growth [6]: 100%
- growth [7]: 101%
- growth [8]: 98.6%
- growth [9]: 104%
- growth [10]: 110%
- growth [11]: 99.1%
- growth [12]: 98.2%
- growth [13]: 84.1%
- growth [14]: 96.4%
- growth [15]: 94.7%
- growth [16]: 80.7%
- growth [17]: 97.1%
- growth [18]: 89.4%
- growth [19]: 99.1%
- growth [20]: 115%

SMILES: NNc1nnc2nc(Nc3ccccc3)nc(Nc3ccc(S(N)(=O)=O)cc3)n12
- growth [1]: 112%
- growth [2]: 101%
- growth [3]: 101%
- growth [4]: 95.8%
- growth [5]: 101%
- growth [6]: 107%
- growth [7]: 106%
- growth [8]: 96.5%
- growth [9]: 106%
- growth [10]: 108%
- growth [11]: 100%
- growth [12]: 108%
- growth [13]: 90.6%
- growth [14]: 102%
- growth [15]: 105%
- growth [16]: 103%
- growth [17]: 101%
- growth [18]: 95.8%
- growth [19]: 97.3%
- growth [20]: 106%

SMILES: CN1c2ccccc2Sc2cc(/C=N/Nc3ccnc4cc(Cl)ccc34)ccc21
- growth [1]: 103%
- growth [2]: -7.83% (active)
- growth [3]: 94.7%
- growth [4]: 98.5%
- growth [5]: 82.2%
- growth [6]: 99.4%
- growth [7]: 98.7%
- growth [8]: 103%
- growth [9]: 96.3%
- growth [10]: 92.7%
- growth [11]: 50.2%
- growth [12]: 76.5%
- growth [13]: 104%
- growth [14]: 94.8%
- growth [15]: 80.7%
- growth [16]: 88.6%
- growth [17]: 94.7%
- growth [18]: 101%
- growth [19]: 47.7%
- growth [20]: 103%

SMILES: O=C(Nc1ccc(Cl)c(C(F)(F)F)c1)Nc1ccc2c(ccn2C(=O)c2cccc(F)c2)c1
- growth [1]: 24.5%
- growth [2]: 11.4%
- growth [3]: 56%
- growth [4]: 87%
- growth [5]: 28.7%
- growth [6]: 55.4%
- growth [7]: 5.17% (active)
- growth [8]: 66.7%
- growth [9]: 60.6%
- growth [10]: 56.2%
- growth [11]: 17%
- growth [12]: 39.8%
- growth [13]: 55%
- growth [14]: 39.7%
- growth [15]: 23.3%
- growth [16]: 9.11% (active)
- growth [17]: 62.9%
- growth [18]: 39.7%
- growth [19]: 38.4%
- growth [20]: 46.6%

SMILES: O=C(/C=C/c1cc(Cl)ccc1Cl)Nc1ncc(Cc2ccc(Cl)cc2)s1
- growth [1]: 14.8%
- growth [2]: 9.62% (active)
- growth [3]: 49%
- growth [4]: 6.75% (active)
- growth [5]: 33.7%
- growth [6]: 34.7%
- growth [7]: -2.3% (active)
- growth [8]: -22.6% (active)
- growth [9]: 49.1%
- growth [10]: 5.98% (active)
- growth [11]: 7.86% (active)
- growth [12]: -22.8% (active)
- growth [13]: 0.161% (active)
- growth [14]: 19.1%
- growth [15]: 2.48% (active)
- growth [16]: 27.3%
- growth [17]: 5.45% (active)
- growth [18]: 29.1%
- growth [19]: -37.3% (active)
- growth [20]: 52.6%

SMILES: O=C(/C=C/C=C/c1csc(Br)n1)NO
- growth [1]: 94.3%
- growth [2]: 73%
- growth [3]: 85.2%
- growth [4]: 106%
- growth [5]: 95.2%
- growth [6]: 102%
- growth [7]: 107%
- growth [8]: 83.2%
- growth [9]: 79.8%
- growth [10]: 94.6%
- growth [11]: 94.5%
- growth [12]: 94.5%
- growth [13]: 75.6%
- growth [14]: 94.4%
- growth [15]: 98.6%
- growth [16]: 84.8%
- growth [17]: 96%
- growth [18]: 84.8%
- growth [19]: -31.7% (active)
- growth [20]: 102%

SMILES: O=S(=O)(NCCCNc1nccc(-c2[nH]c(-c3ccccc3)nc2-c2ccc(F)c(O)c2)n1)c1cccc(F)c1
- growth [1]: 100%
- growth [2]: 49.3%
- growth [3]: -2.58% (active)
- growth [4]: 79.3%
- growth [5]: 100%
- growth [6]: 103%
- growth [7]: 85.2%
- growth [8]: 103%
- growth [9]: 23.4%
- growth [10]: 29.3%
- growth [11]: 86%
- growth [12]: 99.4%
- growth [13]: 69.3%
- growth [14]: 110%
- growth [15]: 99.4%
- growth [16]: 77.3%
- growth [17]: 46.5%
- growth [18]: 18.2%
- growth [19]: 70%
- growth [20]: 31.8%

SMILES: C#CCN(C)CCCOc1ccc(NC(=O)CCCCCCCCC(=O)NO)cc1Cl
- growth [1]: 81.7%
- growth [2]: 40.7%
- growth [3]: 45.9%
- growth [4]: 89.5%
- growth [5]: 37.3%
- growth [6]: 97.8%
- growth [7]: 50.2%
- growth [8]: 74.5%
- growth [9]: 42.8%
- growth [10]: 72.9%
- growth [11]: 75%
- growth [12]: 67.8%
- growth [13]: 63.4%
- growth [14]: 77.3%
- growth [15]: 64.3%
- growth [16]: 73.9%
- growth [17]: 54.9%
- growth [18]: 40.6%
- growth [19]: 4.6% (active)
- growth [20]: 77%

SMILES: CC(=O)OC[C@@]12Oc3c(cccc3-c3ccc(O)c4c3O[C@]3(COC(C)=O)C(=C4O)C(=O)C[C@H](C)[C@@H]3OC(C)=O)C(O)=C1C(=O)C[C@H](C)[C@@H]2OC(C)=O
- growth [1]: 20.7%
- growth [2]: 11.6%
- growth [3]: -15.5% (active)
- growth [4]: 5.9% (active)
- growth [5]: 11.9%
- growth [6]: 17.2%
- growth [7]: -21.9% (active)
- growth [8]: 18.4%
- growth [9]: -8.95% (active)
- growth [10]: 21.8%
- growth [11]: 11.9%
- growth [12]: 10.4%
- growth [13]: -10.4% (active)
- growth [14]: 17.7%
- growth [15]: 16.6%
- growth [16]: 11.6%
- growth [17]: -62.8% (active)
- growth [18]: -36.9% (active)
- growth [19]: -66.1% (active)
- growth [20]: 9.46% (active)

SMILES: Cc1ccc(Nc2nc(SC(C)C)nc(-c3ccccc3)c2C#N)cc1
- growth [1]: 104%
- growth [2]: 103%
- growth [3]: 75.3%
- growth [4]: 82.1%
- growth [5]: 84.1%
- growth [6]: 82%
- growth [7]: 93.9%
- growth [8]: 84.3%
- growth [9]: 113%
- growth [10]: 116%
- growth [11]: 95.1%
- growth [12]: 101%
- growth [13]: 91.1%
- growth [14]: 97.1%
- growth [15]: 103%
- growth [16]: 99.9%
- growth [17]: 83.5%
- growth [18]: 95.5%
- growth [19]: 96.4%
- growth [20]: 96.8%
